In the library only some 1.6% were active in any assay of this set; here they are far more common.
PLAP act: activators of human placental alkaline phosphatase; P05187; purified PLAP enzyme, luminescent substrate read-out; stronger effect = higher value; activation fold at 20 µM; 96,000 tested, 1.2% active; AID 696; in the data active = activation fold above about 2
PTPN22 act: LYP (human) phosphatase activation; Q9Y2R2; recombinant LYP, DiFMUP fluorescence; 0 = plate median, 100 = signal doubled; activation, % at 2 µM; 96,000 tested, 0.11% active; AID 697;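 active = activation at 2 µM above a set limit, the mean plus 5 SD, cut at about 37% in these data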
PTPN22 inh 2: LYP (human) phosphatase inhibition; Q9Y2R2; recombinant LYP catalytic domain, DiFMUP fluorescence; inhibition, % at 2 µM; 96,000 tested, 0.21% active;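 active = inhibition at 2 µM at or above a set limit, the screen mean plus 3 SD, cut at about 24% in these data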
MT1-MMP txn act: MT1-MMP promoter transcription activation. HT1080 MT1-MMP promoter luciferase reporter, luminescence, overnight; stronger effect = higher value. activation factor at 10 µM. 86,000 tested, 0.16% active. AID 750;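 active = activation factor of at least 2 for MT1-MMP transcription at 10 µM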
TNAP act DEA: activates human TNAP at intermediate phosphate acceptor concentration | AID 813 | P05186 | 64,000 tested, under 10 active | purified TNAP, CDP-star luminescence, 100 mM DEA, 30 min; stronger effect = higher value; scale: 0 levamisole-inhibited, 1 vehicle-only enzyme | activation factor at 20 µM;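 active = activation factor of at least 2 at 20 µM, relative to controls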
Target sequence (P05186 whole entry, looked up): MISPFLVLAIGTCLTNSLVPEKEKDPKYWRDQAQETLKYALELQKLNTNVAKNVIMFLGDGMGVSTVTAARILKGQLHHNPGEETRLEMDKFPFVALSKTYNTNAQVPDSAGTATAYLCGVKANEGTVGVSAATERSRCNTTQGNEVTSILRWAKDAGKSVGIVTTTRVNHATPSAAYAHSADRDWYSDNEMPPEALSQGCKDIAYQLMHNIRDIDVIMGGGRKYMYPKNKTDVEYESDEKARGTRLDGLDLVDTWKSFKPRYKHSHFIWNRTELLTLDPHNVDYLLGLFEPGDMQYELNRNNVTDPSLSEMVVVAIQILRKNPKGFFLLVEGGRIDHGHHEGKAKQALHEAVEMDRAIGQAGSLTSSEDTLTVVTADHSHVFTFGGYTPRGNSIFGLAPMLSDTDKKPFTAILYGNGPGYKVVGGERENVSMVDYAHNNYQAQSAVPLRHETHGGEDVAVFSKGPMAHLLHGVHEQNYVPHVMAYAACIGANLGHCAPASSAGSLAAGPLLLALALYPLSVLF
LYP act confirm: confirmation of human LYP phosphatase activators; shares compounds with PTPN22 act; Recombinant LYP, DIFMUP fluorescence, activation; zero set by plate's median compound well; activation, % at 2 µM; 100 tested, under 10 active; AID 1031; call rule not given here
Numbers stand for hits; . = inactive; / = no result shown.

SMILES	PLAP act	PTPN22 act	PTPN22 inh 2	MT1-MMP txn act	TNAP act DEA	LYP act confirm
COC(=O)c1ccc(C(NC(=O)OCc2ccccc2)/C(C)=C/[C@@H](C)C(=O)O)cc1 (stereo partly drawn)	/	/	/	.	/	/
COC(=O)c1ccc2c(=O)sc(N3CCC(C(N)=O)CC3)nc2c1	.	39	.	.	.	.
O=C(Cc1cccs1)Nc1nc2ccccc2s1	.	.	.	.	.	/
COc1cc(OC)cc(-c2cc3nc(C)c(CCC(=O)O)c(=O)n3[nH]2)c1	.	49	.	/	/	.
COc1ccccc1NC(=O)C(=O)NNC(=O)c1ccco1	2.2	.	.	/	/	/
Cc1ccc(-n2nnnc2SCC(=O)NNC(=O)c2ccco2)c(C)c1	2	.	.	/	/	/
O=C(O)c1ccccc1CSc1ncn[nH]1	.	.	.	.	/	/
CC(C)(C)c1nn(-c2ccccc2)c2[nH]c(=O)c(CNCc3ccco3)cc12	2.4	.	.	.	.	/
Cc1c(Cl)c(C(=O)NC2CCCC2)nn1C	/	.	.	.	/	/
C=CCNC(=S)NNC(=O)c1csc(C)c1CC	2.1	.	.	/	/	/
CCNC(=S)NNC(=O)c1cc(-c2ccccc2C)nc2ccccc12	.	.	.	/	/	/
O=C(CC1CCCCC1)Nc1ncn[nH]1	/	.	.	.	/	/
COc1ccc(CNCc2cc3c(C(C)(C)C)nn(-c4ccccc4)c3[nH]c2=O)cc1	2.5	.	.	.	/	/
COC(=O)[C@@]1(Cc2ccccc2)C=C[C@@H](C)N1C(=O)c1ccccc1	/	/	/	.	/	/
COCn1c(COc2ccc3ccccc3c2)nc2ccccc21	/	.	.	2.3	/	/
O=C(CCCC(=O)N(CC(=O)NC1CCCC1)Cc1ccc(F)cc1)Nc1ccccn1	.	38	.	.	.	.
S=c1[nH]nc(-c2cccnc2)n1Cc1ccccc1	.	.	.	.	.	/
Cc1ccccc1C(=O)NC(=S)NCC1CCCO1 (stereo not drawn)	.	39	.	/	/	.
COc1ccccc1NC(=O)CN1CCN(C(=O)c2ccco2)CC1	/	37	.	.	/	.
CCOC(=O)c1oc2cc(O)cc(C)c2c(=O)c1-c1cscn1	.	.	.	.	.	/
CC(=O)Nc1ccc(S(=O)(=O)N2CCSC2c2ccc(Cl)cc2)cc1 (stereo not drawn)	.	38	.	.	.	.
CCC1=C(OC(=O)N(CC)CC)N2C(=O)OC(=NCC3CC3)[C@]2(Cc2ccccc2)[C@H]2C1=CC[C@H]1C(=O)N(c3ccccc3)C(=O)[C@H]12	/	/	/	.	/	/
Cc1ccc(-c2nc(CCN3C(=O)c4ccccc4C3=O)cs2)cc1	.	48	.	/	/	.
CCCCC(C(=O)NC1CCCC1)N(Cc1ccco1)C(=O)Cn1nnc(-c2ccc(F)cc2)n1 (stereo not drawn)	2.2	.	.	/	/	/
C/C(N)=C(/C#N)C(=O)CSc1nnc(NC(C)C)s1	.	.	.	.	.	/
SMILES	PLAP act	PTPN22 act	PTPN22 inh 2	MT1-MMP txn act	TNAP act DEA	LYP act confirm
Cc1ccc(S(=O)(=O)N(CCC(=O)O)Cc2ccc(Cl)cc2)cc1	.	.	.	.	/	/
COC(=O)[C@@]1(Cc2ccccc2)[C@H]2c3cc(C(=O)N4CCCC4)n(Cc4ccccc4)c3C[C@H]2CN1C(=O)c1ccccc1	/	/	/	.	/	/
COC(=O)C1=CN(CCCN2CCCC2=O)C=C(C(=O)OC)C1c1ccccc1C(F)(F)F	2.1	.	.	.	.	/
CCc1nnc(NC(=O)CSc2nnc(-c3cc4ccccc4cc3O)n2CC)s1	.	/	/	.	.	/
CCNC(=S)NNC(=O)c1cc(CC(C)C)nc2ccccc12	2.3	.	.	/	/	/
O=C(Nc1ccc2c(c1)C(=O)N(CC1CCCO1)C2=O)c1ccc(Cl)c(Cl)c1 (stereo not drawn)	.	37	.	.	/	.
COc1ccccc1NC(=O)c1cc(Cl)ccc1NC(=O)c1ccco1	.	.	.	.	.	/
O=C(CSc1nnc(-c2ccc(O)cc2)n1Cc1ccco1)N1CCc2ccccc2C1	.	.	.	.	.	/
COc1cc(OC)cc(C(=O)n2cnnc2N)c1	.	.	.	.	/	/
CC(C(=O)NC1CCCC1)N(Cc1ccc2c(c1)OCO2)C(=O)c1snc(C(N)=O)c1N (stereo not drawn)	.	42	.	.	.	.
CC1CC(C)CN(Cc2nc3c(c(=O)n(C)c(=O)n3C)n2Cc2ccccc2Cl)C1 (stereo not drawn)	/	/	/	/	.	/
COc1cc(C(=O)Oc2ccccc2/C=N/NC(=O)c2ccc(Cl)cc2Cl)cc(OC)c1OC	2.3	.	.	/	/	/
O=C(Nc1ccc2c(c1)CCC2)C1CCCN(c2ncccn2)C1 (stereo not drawn)	.	.	.	.	.	/
Cc1ccc(/C(O)=C2\C(=O)C(=O)N(CCCN(C)C)C2c2ccccn2)cc1 (stereo not drawn)	/	.	.	.	.	/
COC(=O)C1=C(N)Oc2cc(C)[nH]c(=O)c2C1c1cccnc1 (stereo not drawn)	.	.	.	/	/	/
CN(C)CCNc1ncnc2c1sc1nc(N3CCOCC3)c3c(c12)CC(C)(C)SC3	.	49	.	.	/	.
Clc1cccc2sc(N3CCCC3)nc12	.	.	.	.	.	/
COCCCNC(=O)c1ccc2c(c1)OCO2	.	.	.	.	.	/
COC(=O)[C@@]1(Cc2ccc(OC)cc2)[C@H]2c3cc(C(=O)N(C)C)n(Cc4cc(F)c(F)c(F)c4)c3C[C@H]2CN1C(=O)c1ccccc1	/	/	/	.	/	/
CCCCN1CC(O)=C(c2nc3ccccc3s2)C1=N	.	/	/	.	.	/
COc1ccc(-c2cc(C(=O)OC3CCOC3=O)c3ccccc3n2)cc1 (stereo not drawn)	.	.	.	.	/	/
O=C(NNc1nc2ccccc2s1)C1CC1	2.2	.	.	/	/	/
CCC1=Nc2cc(C(=O)NCCCOC)ccc2Sc2ccccc21	2	.	.	.	/	/
CN(C)S(=O)(=O)N(CC(=O)Nc1ccccc1F)c1ccccc1	/	39	.	.	/	.
COC(=O)c1ccc(C)c(NS(=O)(=O)c2ccc3c(c2)OCCO3)c1	.	42	.	.	.	.
SMILES	PLAP act	PTPN22 act	PTPN22 inh 2	MT1-MMP txn act	TNAP act DEA	LYP act confirm
COc1ccc2nc(SCC(=O)Nc3ccccc3C#N)[nH]c2c1	2.1	.	.	.	.	/
O=C(NCc1ccco1)Nc1cccs1	.	37	.	.	.	.
CC(C)CNC(=S)NNC(=O)c1csc2ccccc12	.	37	.	/	/	.
O=C(Nc1ccc(O)c(C(=O)O)c1)c1ccc2c(c1)C(=O)N(CC1CCCO1)C2=O (stereo not drawn)	.	/	/	.	.	/
CCOC(=O)C1CCN(Cc2coc3c(Cl)cc(Cl)cc3c2=O)CC1	.	39	.	.	/	.
O=C1c2ccccc2C(=O)N1CCc1ccccn1	.	.	.	.	.	/
Cc1cccc(N2CCN(C(=O)COc3cc(=O)n(C)c4ccccc34)CC2C)c1 (stereo not drawn)	/	/	/	/	.	/
CCc1c2c(nc3c(C(C)C)cccc13)-c1cccc(=O)n1C2	/	/	/	.	/	/
COC(=O)[C@@]1(Cc2ccccc2)C=C[C@@H](C)N1C	/	/	/	.	/	/

Source: PubChem
